This is an account of results in PubChem BioAssay.

A short description of assay [1]: sensitizers of A549 cells to miR-34 induction, primary screen, imaging, A549 dox-inducible miR-34, nuclei and caspase counts (AID 1347080). The following applies: A549 miR-34 inducible, Hoechst nuclei count, 48 h.
A short description of assay [2]: survival rescue of mitochondrial mutant cells in low glucose, primary screen, MELAS cybrids, Rieske KO mouse fibroblasts, CellTiter-Glo (AID 1508586;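 active = mean z-score across replicates of 1.96 or higher in either the MELAS or the Rieske mutant cell line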;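 also: z relative to plate mean and SD of compound and empty wells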). In general terms: In ATP-based viability assays light output follows the ATP content of the culture.
For assay [3], the target named is NAD(+) hydrolase SARM1 (Homo sapiens) (UniProt Q6SZW1). Description: SARM1 TIR NADase inhibitors, cell lysate, NAD-Glo luminescence (AID 1508614;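 active = compound whose remaining NAD level is above about 45 nM, limit read from the data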;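 also: higher remaining NAD means stronger inhibition of SARM1 NADase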). The following applies: SAM-TIR HEK293T lysate NADase, at 1 µM, stronger effect = higher value.
NAD(+) hydrolase SARM1 (Homo sapiens), sequence (Q6SZW1 whole entry, looked up): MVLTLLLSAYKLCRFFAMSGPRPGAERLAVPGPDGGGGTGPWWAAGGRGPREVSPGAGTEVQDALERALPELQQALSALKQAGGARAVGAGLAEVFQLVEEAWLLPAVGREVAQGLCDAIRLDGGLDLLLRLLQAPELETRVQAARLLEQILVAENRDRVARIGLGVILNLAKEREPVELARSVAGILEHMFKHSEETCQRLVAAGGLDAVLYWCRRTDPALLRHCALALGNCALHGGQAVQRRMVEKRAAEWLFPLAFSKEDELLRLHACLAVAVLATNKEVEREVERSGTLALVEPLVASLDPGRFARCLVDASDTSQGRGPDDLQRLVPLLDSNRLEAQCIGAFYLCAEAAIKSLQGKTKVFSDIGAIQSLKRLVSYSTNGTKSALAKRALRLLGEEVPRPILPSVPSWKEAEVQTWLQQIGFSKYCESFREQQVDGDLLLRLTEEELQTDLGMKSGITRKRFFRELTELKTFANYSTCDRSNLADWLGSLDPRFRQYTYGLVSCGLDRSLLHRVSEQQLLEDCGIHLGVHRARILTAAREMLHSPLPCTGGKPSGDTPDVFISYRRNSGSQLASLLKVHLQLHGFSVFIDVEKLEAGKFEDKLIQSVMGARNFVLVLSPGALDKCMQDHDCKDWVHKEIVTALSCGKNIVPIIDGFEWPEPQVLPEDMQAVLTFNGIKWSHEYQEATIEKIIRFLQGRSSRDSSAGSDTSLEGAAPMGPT
Assay [4] is described as follows: phospholipid biosynthesis inhibitors in animal cells, primary screen, cell-based, LOPAC library, screen 4 (AID 1347384; call rule not given here). The settings on record: phospholipid biosynthesis inhibition screen, at 10 µM.
Assay [5] can be described thus: viability rescue of complex I mutant cybrids, primary screen, cell-based, galactose medium, ATP luminescence (AID 1645843;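 active = z-score of at least 1.8 in each of two replicates, scored against plate mean and spread of sample wells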;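 also: positive z means more ATP and so rescue of galactose-driven cybrid death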). The following applies: complex I mutant cybrid cells, 72 h, stronger effect = higher value.
Assay [6] addresses Mitogen-activated protein kinase 7 (Homo sapiens) (UniProt Q13164). Kind of assay: ERK5 transactivation activators in reporter cells, primary screen, cell-based, HTS (AID 1508626;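 active = luciferase signal above three times the same-plate solvent-only control wells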;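 also: luciferase driven by Gal4-ERK5 fusion binding five Gal4 sites before minimal TATA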). The settings on record: HeLa Gal4-ERK5 transactivation, 18 h, at 5 µM, stronger effect = higher value.
[7] abbreviates: stronger effect = lower value, cell number ratio, induced over uninduced.
[8] abbreviates: measured here: relative caspase fold change +Dox/-Dox.
Where [9] appears, read: measured here: total cells with miR-34 induction, stronger effect = lower value.
Setting [10] is: measured here: total cells without miR-34 induction.
[11] abbreviates: MELAS cybrid survival, CellTiter-Glo 48 h, stronger effect = higher value.
Where [12] appears, read: Rieske KO mouse fibroblast survival, CellTiter-Glo 72 h.

“And” between values parts separate entries of the source, which are not always exact repeats. Equal entries are not always repeated. The source made the active and inactive calls.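 The calls were made as follows, unless noted: active = compounds whose cell count with miR-34 switched on is under 0.7 times the count with it off; inactive = the rest.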

Mitogen-activated protein kinase 7 (Homo sapiens), sequence (Q13164 whole entry, looked up, the tested form may be a part): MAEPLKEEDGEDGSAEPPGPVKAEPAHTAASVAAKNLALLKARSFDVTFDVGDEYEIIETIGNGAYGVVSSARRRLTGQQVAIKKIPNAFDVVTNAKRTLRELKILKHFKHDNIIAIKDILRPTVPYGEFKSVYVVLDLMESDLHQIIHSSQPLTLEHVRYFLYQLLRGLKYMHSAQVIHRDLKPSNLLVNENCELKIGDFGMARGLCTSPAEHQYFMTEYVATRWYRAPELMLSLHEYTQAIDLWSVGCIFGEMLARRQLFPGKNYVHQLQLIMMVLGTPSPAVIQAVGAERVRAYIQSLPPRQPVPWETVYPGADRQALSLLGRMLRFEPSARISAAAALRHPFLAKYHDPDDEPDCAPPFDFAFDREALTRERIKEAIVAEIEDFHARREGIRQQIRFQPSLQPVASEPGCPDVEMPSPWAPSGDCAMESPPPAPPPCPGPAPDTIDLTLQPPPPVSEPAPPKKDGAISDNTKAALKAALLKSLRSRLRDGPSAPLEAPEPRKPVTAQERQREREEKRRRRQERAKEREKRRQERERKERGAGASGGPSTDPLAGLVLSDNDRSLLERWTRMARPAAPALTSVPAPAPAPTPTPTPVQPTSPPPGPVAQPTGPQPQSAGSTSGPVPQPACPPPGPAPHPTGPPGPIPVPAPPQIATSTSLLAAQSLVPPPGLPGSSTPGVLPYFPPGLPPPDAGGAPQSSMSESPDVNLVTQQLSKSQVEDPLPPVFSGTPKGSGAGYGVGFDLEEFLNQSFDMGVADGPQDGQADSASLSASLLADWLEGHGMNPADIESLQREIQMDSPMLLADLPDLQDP

Take `CCOC(=O)n1ccn(C)c1=S`: the fold change in assay [1] (setting [7]) was 0.866 (inactive) and 0.865 (inactive); in assay [1] (setting [8]) it was 1.28 and 0.473. Moreover, the cell count in assay [1] (setting [9]) is 8700 and 8400; in assay [1] (setting [10]), 10100 and 9710. The z-score is -0.0629 (inactive) and 0.57 (inactive) in assay [2] (setting [11]); -0.122 and 0.0161 in assay [2] (setting [12]). In addition, in assay [3], the remaining NAD was 10 nM (inactive).

For `CN(C)CC[C@@H](c1ccc(Br)cc1)c1ccccn1`, the fold change in assay [1] (setting [7]) was 0.946 (inactive); in assay [1] (setting [8]), 1.72. Also, the cell count in assay [1] (setting [9]) was 9070; in assay [1] (setting [10]) it was 9580. The result in assay [4] was inactive. Further, the z-score in assay [5] was -0.265 (inactive).

As to `C[C@H](NC(CCc1ccccc1)C(=O)O)C(=O)N1CCC[C@H]1C(=O)O` (some centres not stated), the fold change in assay [1] (setting [7]) was 0.987 (inactive) and 0.909 (inactive); in assay [1] (setting [8]) it was 0.994 and 1.8. For the same molecule, the cell count was 9660 and 10200 in assay [1] (setting [9]); 9790 and 11200 in assay [1] (setting [10]). The result in assay [4] was inactive. Moreover, the z-score in assay [2] (setting [11]) was -0.542 (inactive); in assay [2] (setting [12]) it was -1.35; in assay [5] it was 0.7 (inactive) and 0.605 (inactive). Besides, the remaining NAD in assay [3] is 10 nM (inactive).

`Cc1cccc(C)c1NC(=O)C(C)N` (configuration not stated): the fold change in assay [1] (setting [7]) is 0.975 (inactive) and 0.939 (inactive) and 0.865 (inactive); in assay [1] (setting [8]) it was 0.988 and 0.663 and 1.75. For the same molecule, the cell count is 10300 and 9450 and 9090 in assay [1] (setting [9]); 10600 and 10100 and 10500 in assay [1] (setting [10]). Further, the molecule was called inactive in assay [4]. Besides, the z-score is 0.748 (inactive) in assay [2] (setting [11]); 0.421 in assay [2] (setting [12]); 0.04 (inactive) and 0.79 (inactive) in assay [5].

Take `Cc1cc(N)c2ccccc2[n+]1CCCCCCCCCC[n+]1c(C)cc(N)c2ccccc21`: the fold change in assay [1] (setting [7]) is 1.04 (inactive) and 0.959 (inactive); in assay [1] (setting [8]), 1.28 and 1.58. The cell count was 1900 and 2180 in assay [1] (setting [9]); 1830 and 2270 in assay [1] (setting [10]). Also, the result in assay [4] was inactive. The z-score was -3.39 (inactive) in assay [2] (setting [11]), -2.46 in assay [2] (setting [12]) and -1.04 (inactive) in assay [5]. Besides, the remaining NAD in assay [3] is 10 nM (inactive).

As to `CCCCOc1cc(C(=O)NCCN(CC)CC)c2ccccc2n1`, the fold change in assay [1] (setting [7]) is 0.83 (inactive) and 0.969 (inactive) and 0.813 (inactive); in assay [1] (setting [8]), 0.865 and 0.646 and 1.83. For the same molecule, the cell count in assay [1] (setting [9]) is 7720 and 7790 and 10400; in assay [1] (setting [10]) it was 9300 and 8040 and 12800. The z-score is -0.328 (inactive) and -0.63 (inactive) in assay [2] (setting [11]); -0.208 and 0.449 in assay [2] (setting [12]). In addition, in assay [3], the remaining NAD was 10 nM (inactive). In addition, the luciferase signal in assay [6] was 40 AU (inactive).

As to `C[C@@H]1C[C@H]2[C@@H]3C[C@H](F)C4=CC(=O)C=C[C@]4(C)[C@@]3(F)[C@@H](O)C[C@]2(C)[C@@]1(O)C(=O)CO`, the figures for the fold change in assay [1] (setting [7]) and in assay [1] (setting [8]) were 0.863 (inactive) and 1.53, respectively. The cell count turned out to be 6000 in assay [1] (setting [9]) and 6940 in assay [1] (setting [10]). The values for the z-score in assay [2] (setting [11]) and in assay [2] (setting [12]) were 0.578 (inactive) and 0.936, respectively. In assay [3], the remaining NAD was 10 nM (inactive). Besides, the luciferase signal in assay [6] was 116 AU (inactive).

For the molecule `Cc1ccsc1/C=C/C1=NCCCN1C`, the fold change in assay [1] (setting [7]) was 0.892 (inactive) and 0.795 (inactive); in assay [1] (setting [8]), 1.23 and 5.32. For the same molecule, the cell count in assay [1] (setting [9]) is 8120 and 10200; in assay [1] (setting [10]), 9110 and 12800. In addition, the z-score in assay [2] (setting [11]) was -0.598 (inactive); in assay [2] (setting [12]), 0.242. In addition, in assay [3], the remaining NAD is 10 nM (inactive). Also, the luciferase signal in assay [6] was 88 AU (inactive).

Regarding `C[C@H](N)[C@H](O)c1cccc(O)c1`, the fold change in assay [1] (setting [7]) was 0.936 (inactive) and 0.834 (inactive); in assay [1] (setting [8]) it was 1.15 and 3.09. For the same molecule, the cell count was 9120 and 10800 in assay [1] (setting [9]); 9740 and 13000 in assay [1] (setting [10]). Besides, the z-score in assay [2] (setting [11]) was 0.835 (inactive); in assay [2] (setting [12]) it was 0.306. In assay [3], the remaining NAD was 10 nM (inactive). Moreover, the luciferase signal in assay [6] was 40 AU (inactive).

As to `O=C(OCC(O)CO)c1ccccc1Nc1ccnc2cc(Cl)ccc12` (configuration not stated), the fold change in assay [1] (setting [7]) is 0.91 (inactive); in assay [1] (setting [8]), 1.28. For the same molecule, the cell count in assay [1] (setting [9]) is 8940; in assay [1] (setting [10]) it was 9820. The z-score is 1.77 (inactive) in assay [2] (setting [11]) and 0.884 in assay [2] (setting [12]). Also, the remaining NAD in assay [3] was 10 nM (inactive). Besides, in assay [6], the luciferase signal was 176 AU (active).

On to `CCOC(=O)c1ccc(N)cc1`, for which the fold change in assay [1] (setting [7]) is 0.793 (inactive) and 0.945 (inactive) and 0.848 (inactive); in assay [1] (setting [8]) it was 1.13 and 0.443 and 0.967. The cell count in assay [1] (setting [9]) was 7670 and 8350 and 9530; in assay [1] (setting [10]), 9660 and 8840 and 11200. Also, the z-score in assay [2] (setting [11]) is -0.198 (inactive) and -0.244 (inactive); in assay [2] (setting [12]) it was -0.136 and -0.658. In addition, the remaining NAD in assay [3] is 10 nM (inactive). The luciferase signal in assay [6] was 112 AU (inactive).
